ST2 inh = inhibitors of human ST2 (IL1RL1) binding to IL-33 | AID 1259354 | Q01638 | hit rate 2.3% among 78,000 | AlphaLISA ST2-Fc/biotin-IL-33 interaction, 1 h | inhibition, % for hits at 17 µM; in the data active means inhibition above about 30%
Target sequence (Q01638 whole entry, looked up): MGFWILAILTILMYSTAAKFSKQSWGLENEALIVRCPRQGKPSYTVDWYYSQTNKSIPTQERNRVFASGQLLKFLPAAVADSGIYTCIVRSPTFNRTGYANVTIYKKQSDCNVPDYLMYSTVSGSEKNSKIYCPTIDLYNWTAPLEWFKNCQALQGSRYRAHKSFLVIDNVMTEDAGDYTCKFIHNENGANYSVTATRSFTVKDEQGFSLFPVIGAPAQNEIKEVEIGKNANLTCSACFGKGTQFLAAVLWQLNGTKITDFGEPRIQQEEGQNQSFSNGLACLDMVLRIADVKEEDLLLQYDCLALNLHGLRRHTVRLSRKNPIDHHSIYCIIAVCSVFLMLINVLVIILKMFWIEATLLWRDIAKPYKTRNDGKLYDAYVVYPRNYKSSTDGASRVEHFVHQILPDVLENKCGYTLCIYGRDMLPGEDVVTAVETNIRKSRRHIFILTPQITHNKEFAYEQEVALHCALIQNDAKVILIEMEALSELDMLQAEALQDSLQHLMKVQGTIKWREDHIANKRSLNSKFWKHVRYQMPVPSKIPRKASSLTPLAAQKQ
Active calls of the source: *; i = inactive; ! = not confirmed by another sample. Many of the other results were omitted from the sample, so hits are more common in it than they were.

SMILES | ST2 inh
NCCCCCC(=O)O | i
CO/N=C\c1c(Sc2ccc(C)cc2)nc2ccccn2c1=O | i
O=C(Nc1ccc([N+](=O)[O-])cc1)c1cccc(S(=O)(=O)N(CCO)CCO)c1 | i
C=C(C)Cn1ccc(-c2cccc(-c3ccc(S(C)(=O)=O)cc3)c2)n1 | i
O=C(O)CN=C(NS(=O)(=O)c1ccccc1)c1ccccc1 | 38%*
O=C1c2ccccc2C(=O)N1CNc1ccccc1Cl | i
Cc1ccc(NC(=O)c2cccc(S(=O)(=O)N3CCCCC3)c2)cc1 | i
NC(=O)CSc1oc(-c2ccccc2)nc1S(=O)(=O)c1ccc(Cl)cc1 | i
O=C(CSc1ccc2nnc(-c3cccnc3)n2n1)N1CCCCC1c1ccc(F)cc1 (stereo not drawn) | i
COc1cc(C2C3=C(CCCC3=O)NC3=C2C(=O)c2ccccc23)ccc1O (stereo not drawn) | i
COCCN1C(=O)N(CCCc2cccnc2)C(=O)C12CCN(CC(C)C)CC2 | i
O[C@@H]1C[C@@H](c2nc(-c3ccc(C(F)(F)F)cc3)no2)N(Cc2cc3ccccc3o2)C1 | i
CC(c1ccccn1)N(C)Cc1ccc(-n2ccnc2)cc1 (stereo not drawn) | i
CNC(=O)CC(C)N(C)Cc1cccc2nonc12 (stereo not drawn) | i
Cc1cccn2c(=O)c3cc(C(=O)NC(C)c4ccccc4)n(C)c3nc12 (stereo not drawn) | i
CCOc1cc(Br)cc(C=O)c1O | i
CCOc1ccc(NC(=O)c2ccccc2Cl)cc1 | i
Cc1ccccc1/C=C1\Sc2ccccc2N(CC(=O)NC(C)c2ccccc2)C1=O (stereo not drawn) | 32%*
CCCOc1ccc2oc(=O)c3c(c2c1)CCCN3C(=O)CN1CCCCCC1 | i
O=C(Nc1ccc2nc(-c3ccco3)c(-c3ccco3)nc2c1)N1CCSCC1 | 30%*
O=C(c1cncc(N2CC(c3ccncc3)C2)n1)N1CCCC1 | i
Cn1cc(CC(=O)NCC2CCCO2)c2ccccc21 (stereo not drawn) | i
CCC(CC)n1ncc(C)c1NC(=O)c1cc(C)nc(C)n1 | i
COc1cc(/C=C2\C(=O)N(c3ccccc3)N=C2C)cc(Br)c1O | i
COc1ccc(I)c(OC)c1 | i
SMILES | ST2 inh
Cc1c(C(=O)NCC2CCCO2)oc2ccc(S(=O)(=O)N3CCCCCC3)cc12 (stereo not drawn) | i
CCCOc1ccccc1NC(N)=Nc1nc(C)cc(C)n1 | i
O=C(c1ccc(NCc2cccnc2)nc1)N1CCCC(c2ccccc2)CC1 (stereo not drawn) | i
O=c1oc(-c2ccccc2Cl)nc2sc3c(c12)CCC3 | 45%*
Cc1cc(Br)ccc1OCC(=O)NCc1cccnc1 | i
Cc1nn(-c2ccccc2)c(Cl)c1C(=O)Nc1cccc(Cl)c1 | i
O=c1c2c(nc(SCc3ccccc3)n1-c1ccc(Cl)cc1)CCS2 | i
COc1ccc(C(=O)ON=C2C(C)=CC(=O)C=C2C)cc1 | 52%*
O=[N+]([O-])c1cc(C(F)(F)F)ccc1N1CCN(S(=O)(=O)c2ccccc2)CC1 | i
Cc1ccc(-c2nnc(-c3nc(NC4CC4)c4ccccc4n3)o2)cc1 | i
CC(C(=O)N1CCN(c2cccc(Cl)c2)CC1)N1C(=O)c2ccccc2C1=O (stereo not drawn) | i
COc1cccc(N2C(=O)NC3CC2(C)Oc2ccccc23)c1 (stereo not drawn) | i
O=C1C(N2CCOCC2)=CC(=NS(=O)(=O)c2ccccc2)c2ccccc21 | 41%*
CCOCCn1c(=O)c2c(nc3n2CCN3c2cc(C)cc(C)c2)n(C)c1=O | i
Cn1cc(CC(=O)NCCCN2CCCCCC2)c2ccccc21 | i
CCN(CC)CCNC(=O)CN1C(=O)/C(=C\c2ccc(C(F)(F)F)cc2)Sc2ccccc21 | 37%*
COc1ccc(C)cc1NC(=O)COc1cc(C)c(Br)c(C)c1 | i
COc1cc(-c2cc(C(=O)O)c3c(ccc4ccccc43)n2)c(Cl)cc1O | i
O=c1oc2cc([N+](=O)[O-])ccc2nc1C=C(O)c1ccco1 | i
O=C(c1c(F)cccc1F)N1CCN=C1SCc1ccc(Cl)cc1 | i
Cc1nc(C(=O)NCc2cnc3c(C)cccn23)cs1 | i
Cc1ccc(/C=C2/SC(N3CCN(C)CC3)=NC2=O)cc1 | i
Cc1c(C(=O)NC2CCCC2)oc2ccc(S(=O)(=O)N3CCOCC3)cc12 | i
CCOc1ccc(-n2c(SCc3ccc(F)cc3)nc3c(c2=O)SCC3)cc1 | i
COc1cc(NC(=O)Nc2nc3c(s2)C[C@]2(C)CC[C@@H]4[C@H](OC(=O)[C@H]4C)[C@H]2[C@@H]3C)cc(OC)c1 | i
SMILES | ST2 inh
CCC(=O)NCCCc1nc2ccccc2n1CC(C)C | i
CC(=O)Nc1ccc(NC(=O)c2cc(I)ccc2Cl)cc1 | i
CCOc1ccccc1-c1c(C#N)c(N)nc(OC)c1C#N | i
O[C@@H]1C[C@@H](c2nc(-c3ccc(OC(F)(F)F)cc3)no2)N(Cc2ccccc2)C1 | i
COc1ccccc1NC(=O)NC1CC(=O)N(Cc2ccccc2Cl)C1 (stereo not drawn) | i
COc1ccc(OC)c(NS(=O)(=O)c2ccc3[nH]c(=O)sc3c2)c1 | i
Oc1oc(-c2ccc(Cl)cc2)nc1C=Nc1ccccc1Br | 31%*
C=CCNC(=O)Nc1nc2c(s1)C[C@]1(C)CC[C@@H]3[C@H](OC(=O)[C@H]3C)[C@H]1[C@@H]2C | 34%*
O=C(NCCNc1cccnc1)C1CCCN(C2CCN(C(=O)C3CC3)CC2)C1 (stereo not drawn) | i
COc1ccc(OC2CCN(C3CCCC3)CC2)c(C(=O)NCc2nc(C)cc(C)n2)c1 | i
C=CCc1cccc(C=Nc2ccc(Br)cc2)c1O | 39%*
CC(=O)c1ccc(C)cc1OC(=O)c1ccc(C)cc1 | i
Cc1ccc(/C=C2\C(=O)Nc3ccc(Br)cc32)o1 | 30%*
COc1ccc(NC(=O)c2c(F)cccc2F)c([N+](=O)[O-])c1 | i
COc1ccccc1Cn1c(CNS(=O)(=O)c2ccc(C)cc2)nc2cccnc21 | i
Cc1ccc(=O)n(CC(=O)NCc2cccnc2Oc2c(C)cccc2C)n1 | i
c1ccc(CN2CCN(c3ccccn3)CC2)cc1 | i
Cc1noc(C)c1CCCNC(=O)c1ccc(-c2ccc3c(c2)OCO3)nc1 | i
Cc1ccc(-c2nc3cccnc3n2CCN2CCN(C(=O)NCc3cccc(F)c3)CC2)cc1 | i
COc1cc2c3c(c1)C(C)=CC(C)(C)N3C(=O)C2=O | 70%*
CCOC(=O)C1CCCN(c2ncnc(N)c2[N+](=O)[O-])C1 (stereo not drawn) | i
CC(=O)N(CN1C(=O)c2ccc(Br)cc2C1=O)c1cccc(C(=O)O)c1 | 45%*
COc1ccc2nc(Nc3cccc(Cl)c3)sc2c1 | i
Cc1ccc(-n2c(SCc3ccc(F)cc3)nc3c(c2=O)SCC3)cc1 | 31%*!
COc1cc(OC)cc(N2C(=O)[C@@H]3C[C@@H](NC(=O)c4cccn4C)CCN3C2=O)c1 | i
CCCc1[nH]nc2c1C(c1ccc(OC)c(OCC)c1)C(C#N)=C(N)O2 (stereo not drawn) | i
